# What was measured:
# Test in all cases: DAPPL (digital affinity profiling via proximity ligation, sequencing); 10 mM Tris-HCl pH 7.5, 50 mM NaCl, 1 mM DTT, 4% glycerol, room temperature, 30 min; GST-TFs on glutathione beads, 16-mer random dsDNA library, 0.1% formaldehyde crosslink after washing; high values mean tight binding
# FLI1 = target: T1, FLI1 (Homo sapiens, UniProt Q01543 1-452); details: protein: recombinant; tags: N-terminal GST; dsDNA, one strand shown
# T1 sequence: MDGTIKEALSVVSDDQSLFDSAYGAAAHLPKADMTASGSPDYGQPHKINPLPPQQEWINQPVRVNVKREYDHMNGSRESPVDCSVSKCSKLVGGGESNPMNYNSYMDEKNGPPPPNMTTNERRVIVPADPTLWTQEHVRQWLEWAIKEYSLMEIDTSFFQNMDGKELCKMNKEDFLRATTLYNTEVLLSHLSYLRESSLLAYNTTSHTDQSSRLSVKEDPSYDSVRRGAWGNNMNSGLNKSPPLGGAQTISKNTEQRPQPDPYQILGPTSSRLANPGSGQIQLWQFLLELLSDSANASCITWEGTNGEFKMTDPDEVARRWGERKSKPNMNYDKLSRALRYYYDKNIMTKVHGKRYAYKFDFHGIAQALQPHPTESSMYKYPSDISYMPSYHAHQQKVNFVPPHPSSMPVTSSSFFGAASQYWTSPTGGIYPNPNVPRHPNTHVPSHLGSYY
# Procedure, shortened: (§1)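 Pools of DNA-barcoded human transcription factors, expressed in yeast as GST fusions on glutathione beads and combined with a tag-only sample, were incubated with 200 nmole of a 16-mer random double-stranded DNA library. Incubation took 30 min at room temperature in Tris/NaCl/DTT/glycerol buffer and was followed by washing, 0.1% formaldehyde crosslinking, proximity ligation (BsaI/T4 ligase, 1 h, 37 °C), PCR amplification and sequencing on an Illumina NextSeq500. Binding signal is the ratio of a hexamer's read frequency for a factor to its frequency for the tag-only sample.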
# ELK1 = target: T2, ELK1 (Homo sapiens, UniProt P19419 1-428); details: protein: recombinant; tags: N-terminal GST; dsDNA, one strand shown
# T2 sequence: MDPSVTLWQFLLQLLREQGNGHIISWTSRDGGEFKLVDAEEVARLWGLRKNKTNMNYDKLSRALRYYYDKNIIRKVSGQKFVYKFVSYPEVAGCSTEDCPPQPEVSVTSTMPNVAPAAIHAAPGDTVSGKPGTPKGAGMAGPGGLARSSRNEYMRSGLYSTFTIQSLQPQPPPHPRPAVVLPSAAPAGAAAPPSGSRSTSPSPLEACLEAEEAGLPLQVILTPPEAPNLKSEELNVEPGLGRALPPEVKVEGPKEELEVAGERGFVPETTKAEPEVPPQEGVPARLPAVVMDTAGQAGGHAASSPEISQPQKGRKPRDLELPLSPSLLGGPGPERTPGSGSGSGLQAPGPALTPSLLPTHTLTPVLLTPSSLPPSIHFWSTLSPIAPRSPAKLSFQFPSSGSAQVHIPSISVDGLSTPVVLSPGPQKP
# Procedure, shortened: as §1
# GABPA = target: T3, GABPA (Homo sapiens, UniProt Q06546 1-454); details: protein: recombinant; tags: N-terminal GST; dsDNA, one strand shown
# T3 sequence: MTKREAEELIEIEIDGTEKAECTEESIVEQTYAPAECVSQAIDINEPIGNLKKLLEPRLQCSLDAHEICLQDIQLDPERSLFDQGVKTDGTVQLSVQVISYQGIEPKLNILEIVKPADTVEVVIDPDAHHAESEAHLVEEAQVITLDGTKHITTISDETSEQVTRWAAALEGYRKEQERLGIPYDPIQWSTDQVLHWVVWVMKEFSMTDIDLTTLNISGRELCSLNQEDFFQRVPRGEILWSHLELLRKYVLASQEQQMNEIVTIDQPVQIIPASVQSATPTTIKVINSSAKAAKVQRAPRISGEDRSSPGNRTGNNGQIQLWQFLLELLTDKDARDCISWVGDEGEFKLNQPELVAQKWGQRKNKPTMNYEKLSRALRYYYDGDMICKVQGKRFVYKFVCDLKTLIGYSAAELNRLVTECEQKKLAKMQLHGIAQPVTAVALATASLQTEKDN
# Procedure, shortened: as §1
# ERG = target: T4, ERG (Homo sapiens, UniProt P11308 1-479); details: protein: recombinant; tags: N-terminal GST; dsDNA, one strand shown
# T4 sequence: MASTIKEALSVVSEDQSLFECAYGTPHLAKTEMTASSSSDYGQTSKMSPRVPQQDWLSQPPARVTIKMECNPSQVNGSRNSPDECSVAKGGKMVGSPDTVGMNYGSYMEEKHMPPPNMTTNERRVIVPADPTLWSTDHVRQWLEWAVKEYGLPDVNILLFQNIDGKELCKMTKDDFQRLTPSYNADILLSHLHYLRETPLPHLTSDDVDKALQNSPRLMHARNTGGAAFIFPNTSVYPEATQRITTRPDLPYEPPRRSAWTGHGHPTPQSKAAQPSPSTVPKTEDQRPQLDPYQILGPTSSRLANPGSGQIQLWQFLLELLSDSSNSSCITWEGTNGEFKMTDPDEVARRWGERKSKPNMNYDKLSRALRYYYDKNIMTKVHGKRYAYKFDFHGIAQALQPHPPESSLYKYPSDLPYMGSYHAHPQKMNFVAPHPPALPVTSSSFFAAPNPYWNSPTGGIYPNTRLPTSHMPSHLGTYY
# Procedure, shortened: as §1
# ELF1 = ELF1 (Homo sapiens, UniProt P32519 1-619); details: protein: recombinant; tags: N-terminal GST; dsDNA, one strand shown
# Procedure, shortened: as §1
# SPI1 = SPI1 (Homo sapiens, UniProt P17947 1-270); details: protein: recombinant; tags: N-terminal GST; dsDNA, one strand shown
# Procedure, shortened: as §1
# SPIB = SPIB (Homo sapiens, UniProt Q01892 1-262); details: protein: recombinant; tags: N-terminal GST; dsDNA, one strand shown
# Procedure, shortened: as §1
# ELK3 = target: T5, ELK3 (Homo sapiens, UniProt P41970 1-407); details: protein: recombinant; tags: N-terminal GST; dsDNA, one strand shown
# T5 sequence: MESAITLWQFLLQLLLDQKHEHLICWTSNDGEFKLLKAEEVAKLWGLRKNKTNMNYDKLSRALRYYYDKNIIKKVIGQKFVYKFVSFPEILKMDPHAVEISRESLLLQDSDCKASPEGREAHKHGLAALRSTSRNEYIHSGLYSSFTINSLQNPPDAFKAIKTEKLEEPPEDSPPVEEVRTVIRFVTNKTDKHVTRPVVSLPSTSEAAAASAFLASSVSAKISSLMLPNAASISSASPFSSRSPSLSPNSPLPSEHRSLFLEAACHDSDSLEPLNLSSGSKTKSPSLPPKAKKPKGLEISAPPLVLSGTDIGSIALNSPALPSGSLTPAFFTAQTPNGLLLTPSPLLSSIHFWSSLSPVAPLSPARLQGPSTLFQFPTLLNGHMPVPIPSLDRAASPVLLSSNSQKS
# Procedure, shortened: as §1
# ETV5 = ETV5 (Homo sapiens, UniProt P41161 1-510); details: protein: recombinant; tags: N-terminal GST; dsDNA, one strand shown
# Procedure, shortened: as §1
# HSF1 = HSF1 (Homo sapiens, UniProt Q00613 1-529); details: protein: recombinant; tags: N-terminal GST; chain copies: 3; dsDNA, one strand shown
# Procedure, shortened: as §1
# SPIC = target: T6, SPIC (Homo sapiens, UniProt Q8N5J4 1-248); details: protein: recombinant; tags: N-terminal GST; dsDNA, one strand shown
# T6 sequence: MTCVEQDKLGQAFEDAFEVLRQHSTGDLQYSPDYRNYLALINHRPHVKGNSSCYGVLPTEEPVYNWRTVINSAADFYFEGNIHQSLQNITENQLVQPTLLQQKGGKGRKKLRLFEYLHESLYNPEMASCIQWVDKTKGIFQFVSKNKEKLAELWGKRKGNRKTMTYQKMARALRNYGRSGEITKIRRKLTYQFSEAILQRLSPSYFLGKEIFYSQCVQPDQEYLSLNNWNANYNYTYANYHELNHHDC
# Procedure, shortened: as §1
# ELF4 = ELF4 (Homo sapiens, UniProt Q99607 1-663); details: protein: recombinant; tags: N-terminal GST; dsDNA, one strand shown
# Procedure, shortened: as §1
# ELK4 = target: T7, ELK4 (Homo sapiens, UniProt P28324-2 1-405); details: protein: recombinant; tags: N-terminal GST; dsDNA, one strand shown
# T7 sequence: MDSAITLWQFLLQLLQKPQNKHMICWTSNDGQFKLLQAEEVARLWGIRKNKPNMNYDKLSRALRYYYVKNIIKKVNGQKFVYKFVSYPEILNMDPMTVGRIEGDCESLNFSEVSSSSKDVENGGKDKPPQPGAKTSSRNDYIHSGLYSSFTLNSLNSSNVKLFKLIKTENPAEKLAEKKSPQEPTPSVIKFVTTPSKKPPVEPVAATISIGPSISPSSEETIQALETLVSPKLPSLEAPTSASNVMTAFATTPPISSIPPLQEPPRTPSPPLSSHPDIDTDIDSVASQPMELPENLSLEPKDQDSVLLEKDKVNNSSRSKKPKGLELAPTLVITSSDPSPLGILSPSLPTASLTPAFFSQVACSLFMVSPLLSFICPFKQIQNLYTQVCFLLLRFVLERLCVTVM
# Procedure, shortened: as §1
# ETV2 = target: T8, ETV2 (Homo sapiens, UniProt O00321 1-342); details: protein: recombinant; tags: N-terminal GST; dsDNA, one strand shown
# T8 sequence: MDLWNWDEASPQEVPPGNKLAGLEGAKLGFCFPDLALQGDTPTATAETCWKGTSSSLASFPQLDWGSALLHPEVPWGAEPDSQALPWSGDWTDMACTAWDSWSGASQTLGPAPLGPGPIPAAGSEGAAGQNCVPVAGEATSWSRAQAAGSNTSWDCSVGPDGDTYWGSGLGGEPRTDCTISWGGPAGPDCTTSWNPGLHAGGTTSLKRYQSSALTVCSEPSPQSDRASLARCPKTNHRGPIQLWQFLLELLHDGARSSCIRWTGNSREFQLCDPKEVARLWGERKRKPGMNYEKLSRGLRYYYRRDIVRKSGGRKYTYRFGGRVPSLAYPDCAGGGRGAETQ
# Procedure, shortened: as §1
# ELF3 = target: T9, ELF3 (Homo sapiens, UniProt P78545 1-371); details: protein: recombinant; tags: N-terminal GST; dsDNA, one strand shown
# T9 sequence: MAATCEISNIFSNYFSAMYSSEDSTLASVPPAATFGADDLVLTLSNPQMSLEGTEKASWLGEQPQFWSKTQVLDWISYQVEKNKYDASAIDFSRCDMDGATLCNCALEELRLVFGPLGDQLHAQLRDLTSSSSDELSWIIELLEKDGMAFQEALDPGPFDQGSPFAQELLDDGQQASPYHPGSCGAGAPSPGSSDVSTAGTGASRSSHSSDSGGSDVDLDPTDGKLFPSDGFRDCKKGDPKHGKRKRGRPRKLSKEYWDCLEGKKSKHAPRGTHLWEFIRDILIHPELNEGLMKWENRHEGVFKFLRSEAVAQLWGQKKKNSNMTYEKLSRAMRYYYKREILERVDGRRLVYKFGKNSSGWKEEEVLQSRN
# Procedure, shortened: as §1
# CRX = CRX (Homo sapiens, UniProt O43186 1-299); details: protein: recombinant; tags: N-terminal GST; dsDNA, one strand shown
# Procedure, shortened: as §1
# ETV1 = ETV1 (Homo sapiens, UniProt P50549 1-477); details: protein: recombinant; tags: N-terminal GST; dsDNA, one strand shown
# Procedure, shortened: as §1
# Sequence of ETV5 (P41161 whole entry): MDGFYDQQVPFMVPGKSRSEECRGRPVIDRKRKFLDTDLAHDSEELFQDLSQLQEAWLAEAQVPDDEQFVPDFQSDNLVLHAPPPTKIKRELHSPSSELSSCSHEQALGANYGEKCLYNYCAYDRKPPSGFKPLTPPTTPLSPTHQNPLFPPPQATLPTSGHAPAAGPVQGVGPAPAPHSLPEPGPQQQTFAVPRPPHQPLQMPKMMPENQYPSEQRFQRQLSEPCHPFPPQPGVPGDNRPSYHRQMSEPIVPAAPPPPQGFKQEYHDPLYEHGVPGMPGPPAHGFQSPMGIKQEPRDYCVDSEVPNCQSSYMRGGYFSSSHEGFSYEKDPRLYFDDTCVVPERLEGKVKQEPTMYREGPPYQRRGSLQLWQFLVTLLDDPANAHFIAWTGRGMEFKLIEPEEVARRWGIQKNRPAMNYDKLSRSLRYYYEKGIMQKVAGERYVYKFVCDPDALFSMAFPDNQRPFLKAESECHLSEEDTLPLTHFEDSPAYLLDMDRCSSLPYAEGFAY
# Sequence of HSF1 (Q00613 whole entry): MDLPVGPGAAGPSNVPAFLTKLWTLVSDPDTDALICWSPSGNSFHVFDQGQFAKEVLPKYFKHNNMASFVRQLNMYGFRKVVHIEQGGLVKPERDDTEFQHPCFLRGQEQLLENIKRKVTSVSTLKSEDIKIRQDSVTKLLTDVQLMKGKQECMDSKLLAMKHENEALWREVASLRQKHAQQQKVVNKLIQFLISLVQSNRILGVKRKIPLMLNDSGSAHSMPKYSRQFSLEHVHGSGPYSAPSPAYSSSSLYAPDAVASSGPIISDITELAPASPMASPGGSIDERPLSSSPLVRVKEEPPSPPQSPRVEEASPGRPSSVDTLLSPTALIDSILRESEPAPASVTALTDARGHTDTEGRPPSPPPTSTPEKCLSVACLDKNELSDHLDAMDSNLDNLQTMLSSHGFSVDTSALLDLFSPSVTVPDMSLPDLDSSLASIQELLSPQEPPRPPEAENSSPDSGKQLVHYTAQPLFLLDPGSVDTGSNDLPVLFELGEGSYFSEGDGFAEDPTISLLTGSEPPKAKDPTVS
# Sequence of ETV1 (P50549 whole entry): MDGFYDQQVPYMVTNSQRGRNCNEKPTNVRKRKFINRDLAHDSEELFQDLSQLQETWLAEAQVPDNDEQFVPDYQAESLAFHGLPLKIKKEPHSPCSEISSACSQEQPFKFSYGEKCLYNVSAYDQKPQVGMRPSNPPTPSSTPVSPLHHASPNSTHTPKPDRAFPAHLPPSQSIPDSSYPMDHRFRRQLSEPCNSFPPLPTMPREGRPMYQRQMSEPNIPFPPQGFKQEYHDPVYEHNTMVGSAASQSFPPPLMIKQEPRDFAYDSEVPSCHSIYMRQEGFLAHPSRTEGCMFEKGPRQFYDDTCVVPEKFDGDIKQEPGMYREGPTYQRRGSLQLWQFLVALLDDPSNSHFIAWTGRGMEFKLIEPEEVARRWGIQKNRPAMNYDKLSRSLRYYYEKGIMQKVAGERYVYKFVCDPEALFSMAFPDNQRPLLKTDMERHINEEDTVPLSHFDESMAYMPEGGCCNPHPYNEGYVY
# Sequence of ELF1 (P32519 whole entry): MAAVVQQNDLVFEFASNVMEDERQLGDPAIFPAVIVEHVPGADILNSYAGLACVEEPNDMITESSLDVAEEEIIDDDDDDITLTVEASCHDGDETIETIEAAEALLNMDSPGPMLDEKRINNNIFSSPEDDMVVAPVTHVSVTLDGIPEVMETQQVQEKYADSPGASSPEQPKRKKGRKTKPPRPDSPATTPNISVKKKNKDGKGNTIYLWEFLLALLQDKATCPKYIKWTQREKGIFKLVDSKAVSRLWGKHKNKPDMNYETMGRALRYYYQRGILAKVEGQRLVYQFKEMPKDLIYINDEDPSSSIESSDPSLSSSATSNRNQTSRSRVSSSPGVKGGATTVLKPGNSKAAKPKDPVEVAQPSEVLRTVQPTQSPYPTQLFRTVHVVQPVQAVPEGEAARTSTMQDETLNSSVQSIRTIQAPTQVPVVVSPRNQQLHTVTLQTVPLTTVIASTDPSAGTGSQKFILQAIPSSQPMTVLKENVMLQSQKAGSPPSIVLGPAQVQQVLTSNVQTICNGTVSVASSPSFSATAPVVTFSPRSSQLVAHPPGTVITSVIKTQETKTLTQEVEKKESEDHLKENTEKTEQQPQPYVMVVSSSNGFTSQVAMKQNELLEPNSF
# Sequence of ELF4 (Q99607 whole entry): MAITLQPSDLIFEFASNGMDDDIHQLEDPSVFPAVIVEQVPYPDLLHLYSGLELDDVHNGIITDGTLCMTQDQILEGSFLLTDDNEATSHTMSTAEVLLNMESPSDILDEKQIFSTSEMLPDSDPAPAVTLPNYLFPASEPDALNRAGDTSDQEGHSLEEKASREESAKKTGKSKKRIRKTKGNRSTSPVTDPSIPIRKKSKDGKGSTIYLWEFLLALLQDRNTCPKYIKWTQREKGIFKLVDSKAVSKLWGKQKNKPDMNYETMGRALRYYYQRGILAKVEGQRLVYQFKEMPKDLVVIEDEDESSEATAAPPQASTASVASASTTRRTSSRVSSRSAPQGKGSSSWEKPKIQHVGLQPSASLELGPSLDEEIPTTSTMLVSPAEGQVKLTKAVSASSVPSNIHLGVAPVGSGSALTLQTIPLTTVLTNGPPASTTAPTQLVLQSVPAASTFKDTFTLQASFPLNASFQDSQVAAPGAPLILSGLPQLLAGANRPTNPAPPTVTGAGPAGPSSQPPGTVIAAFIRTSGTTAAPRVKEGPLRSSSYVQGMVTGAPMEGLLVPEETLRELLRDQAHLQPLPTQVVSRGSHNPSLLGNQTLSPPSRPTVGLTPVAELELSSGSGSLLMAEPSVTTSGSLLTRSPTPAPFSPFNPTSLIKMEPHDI
# Sequence of CRX (O43186 whole entry): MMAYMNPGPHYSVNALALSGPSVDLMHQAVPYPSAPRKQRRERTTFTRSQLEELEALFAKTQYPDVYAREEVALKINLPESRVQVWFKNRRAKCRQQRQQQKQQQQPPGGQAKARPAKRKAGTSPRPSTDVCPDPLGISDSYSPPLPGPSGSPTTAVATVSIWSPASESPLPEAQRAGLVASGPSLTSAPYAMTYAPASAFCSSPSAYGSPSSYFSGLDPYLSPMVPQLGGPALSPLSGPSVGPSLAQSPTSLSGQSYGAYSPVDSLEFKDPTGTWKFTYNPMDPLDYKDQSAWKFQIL
# Sequence of SPIB (Q01892 whole entry): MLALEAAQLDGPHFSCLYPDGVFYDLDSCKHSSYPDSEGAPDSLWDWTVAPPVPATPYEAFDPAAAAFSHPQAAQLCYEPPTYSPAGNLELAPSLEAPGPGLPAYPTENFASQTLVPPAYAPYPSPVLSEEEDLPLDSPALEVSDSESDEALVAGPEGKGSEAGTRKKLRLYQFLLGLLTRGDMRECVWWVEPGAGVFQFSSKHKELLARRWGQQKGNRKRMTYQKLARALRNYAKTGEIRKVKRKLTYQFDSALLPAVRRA
sequence,measurement,setting,value
TGTGGA,binding signal,FLI1,"1.08 fold enrichment (6-mer frequency, TF over GST control)"
same,binding signal,ELK1,"1.01 fold enrichment (6-mer frequency, TF over GST control)"
same,binding signal,GABPA,"1.06 fold enrichment (6-mer frequency, TF over GST control)"
same,binding signal,ERG,"1.16 fold enrichment (6-mer frequency, TF over GST control)"
same,binding signal,ELF1,"1.11 fold enrichment (6-mer frequency, TF over GST control)"
same,binding signal,SPI1,"1.09 fold enrichment (6-mer frequency, TF over GST control)"
same,binding signal,SPIB,"1.1 fold enrichment (6-mer frequency, TF over GST control)"
same,binding signal,ELK3,"1.04 fold enrichment (6-mer frequency, TF over GST control)"
same,binding signal,ETV5,"1.04 fold enrichment (6-mer frequency, TF over GST control)"
same,binding signal,HSF1,"1.13 fold enrichment (6-mer frequency, TF over GST control)"
same,binding signal,SPIC,"1.11 fold enrichment (6-mer frequency, TF over GST control)"
same,binding signal,ELF4,"1.06 fold enrichment (6-mer frequency, TF over GST control)"
same,binding signal,ELK4,"1.15 fold enrichment (6-mer frequency, TF over GST control)"
same,binding signal,ETV2,"1.13 fold enrichment (6-mer frequency, TF over GST control)"
same,binding signal,ELF3,"1 fold enrichment (6-mer frequency, TF over GST control)"
same,binding signal,CRX,"1.06 fold enrichment (6-mer frequency, TF over GST control)"
same,binding signal,ETV1,"1.03 fold enrichment (6-mer frequency, TF over GST control)"
